Records with an inconclusive call do not appear. Entries that show only a call come without a potency. The source made the active and inactive calls. Unless noted, calls come from the whole dose curve; as a rule, active = well fitted curve in the direction sought with a large enough effect; inconclusive = small, poorly fitted or top-dose-only effect, or another doubt; inactive = no such curve, though single readings can be large; an effect the other way counts as inactive or inconclusive.
Legend:
[1] = molecular target: Mitogen-activated protein kinase 10 (Mus musculus) (UniProt Q61831); experiment: JNK3 AlphaScreen Assay (AID 530; active = well fitted curve in either direction with a large enough effect, not every such curve was filed as active;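 note: kinase came from lysate of stimulated human HepG2 cells; signal reports phosphorylation of biotinylated GST-cJun 1-79 at Ser73 with 10 µM ATP; series mostly up to about 57 µM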)
Method in brief: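 Pre-activated (IL-1β/TNFα) JNK3 in HepG2 lysates phosphorylates biotin-GST-cJun(1-79), 10 uM ATP; anti-phospho-cJun(Ser73) AlphaScreen read at room temperature, pH 7.6 Tris buffer. Compounds pre-incubated 15 min as titrations.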

[2] = molecular target: Cytochrome P450 3A4 (Homo sapiens) (UniProt P08684); experiment: qHTS Assay for Inhibitors and Substrates of Cytochrome P450 3A4 (AID 884); note: potency is the fitted concentration of half-maximal effect; nearly all actives have a fitted effect of over 50% in size
Method in brief: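 20 nM human CYP3A4 with 25 uM Luciferin-PPXE (at KM) in 200 mM KPO4, preincubated 10 min with compound; NADPH regeneration started a 60 min RT reaction. Luciferin detected by luminescence, normalized to 57 uM ketoconazole as full inhibition.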

[3] = molecular target: Cytochrome P450 3A4 (Homo sapiens) (UniProt P08684); experiment: qHTS Assay for Activators of Cytochrome P450 3A4 (AID 885); note: nearly all actives have a fitted effect of over 65% in size
Method in brief: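 Signal was normalized against complete inhibition by 57 uM ketoconazole. The reaction used 20nM CYP3A4 with 25uM Luciferin-PPXE, 10-min compound preincubation and a 60-min NADPH-supported step at RT.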

Sequence of Cytochrome P450 3A4 (Homo sapiens) (P08684 whole entry, looked up): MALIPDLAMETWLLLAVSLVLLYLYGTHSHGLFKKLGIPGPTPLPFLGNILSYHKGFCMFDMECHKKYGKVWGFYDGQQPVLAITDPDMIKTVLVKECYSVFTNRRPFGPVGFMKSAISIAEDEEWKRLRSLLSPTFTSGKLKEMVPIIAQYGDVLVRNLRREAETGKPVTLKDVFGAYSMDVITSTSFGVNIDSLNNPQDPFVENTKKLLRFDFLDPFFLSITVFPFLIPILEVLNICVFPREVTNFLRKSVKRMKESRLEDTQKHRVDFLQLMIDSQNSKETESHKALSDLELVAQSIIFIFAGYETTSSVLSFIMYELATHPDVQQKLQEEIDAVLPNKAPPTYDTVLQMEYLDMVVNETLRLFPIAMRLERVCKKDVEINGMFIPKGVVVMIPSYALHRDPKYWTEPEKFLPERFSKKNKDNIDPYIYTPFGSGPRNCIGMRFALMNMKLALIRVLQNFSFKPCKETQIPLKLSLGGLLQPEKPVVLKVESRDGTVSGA

| SMILES | outcome [1] | Potency [2] | Potency [3] |
| --- | --- | --- | --- |
| COC(=O)CNC(=O)C1(C)C=CCN1C(=O)c1ccccc1 (centres undefined) | inactive | 39800 nM (active) | inactive |
| COC(=O)N1CC=CC1(C)C(=O)NCc1ccc(C)o1 (centres undefined) | inactive |  | inactive |
| COC(=O)C1(C)C=CC2(CCCCC2)N1C(C)=O (centres undefined) | inactive |  | inactive |
| C[C@]1(C(=O)NCc2cc(F)cc(C(F)(F)F)c2)C=C[C@@H](Cc2ccccc2)N1C(=O)c1ccccc1 | inactive | 2000 nM (active) | inactive |
| CC(=O)N1[C@H](C)C=C[C@]1(Cc1ccccc1)C(=O)NCCc1c[nH]c2ccccc12 | inactive |  | inactive |
| C[C@H](NC(=O)[C@@H]1C[C@H]1[C@@H](NC(=O)OCc1ccccc1)c1ccccc1)c1ccccc1 | inactive | 12600 nM (active) | inactive |
| CC(C)CC1(C(=O)NCc2ccccn2)C=CCN1C(=O)c1ccccc1 (centres undefined) | inactive |  | inactive |
| C[C@@H]1C=C[C@](Cc2ccccc2)(C(=O)NCCCNc2ncc(C(F)(F)F)cc2Cl)N1C(=O)c1ccccc1 | inactive |  | inactive |
| COC(=O)[C@@]1(C)C=C[C@@H](Cc2ccccc2)N1C(C)=O | inactive |  | inactive |
| COC(=O)CNC(=O)C1(CC(C)C)C=CCN1C(C)=O (centres undefined) | inactive |  | inactive |
| COC(=O)c1ccc(C(NC(=O)OCc2ccccc2)/C(=C/[C@@H](C)C(=O)NCC2CC2)c2cccnc2)cc1 (some centres undefined) | inactive | 2000 nM (active) | inactive |
| COC(=O)c1ccc(C(NC(=O)OCc2ccccc2)/C(=C/[C@@H](C)C(=O)N(C)Cc2ccccc2)c2cccnc2)cc1 (some centres undefined) | inactive | 2000 nM (active) | inactive |
